Calls of active or inactive are those of the source.
Tests used:
[1] = system: Human papillomavirus type 1a protein E7 (residues 44-93); test: HPV1a E7 fragment binders on microarrays, primary screen, biochemical, small-molecule microarray, residues 44-93, 635 nm fluorescence (AID 1108); settings: small-molecule microarray binding, fluorescence 635 nm; higher = more signal;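 also: E7 fragment applied at 1 µg/mL in TBST for 1 h at 4 C; score combines spot fluorescence with its signal to noise ratio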
[2] = modulators of HCV replicon luciferase signal, primary screen, HCV replication inhibitor project, Huh7 cells, luciferase reporter (AID 1109); settings: 48 h, higher = more signal;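 also: huh7 hepatoma cells harbouring a luciferase neomycin HCV replicon reporter; luciferase luminescence as measure of HCV replicon replication; test concentration not given here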
[3] = target: Left-right determination factor 2 (Homo sapiens) (UniProt O00292); test: LEFTY2 binders on small-molecule microarrays, primary screen, biochemical, small-molecule microarray, 635 nm fluorescence scan (AID 1110); settings: LEFTY2 binding, higher = more signal
Left-right determination factor 2 (Homo sapiens), sequence (O00292 whole entry, looked up): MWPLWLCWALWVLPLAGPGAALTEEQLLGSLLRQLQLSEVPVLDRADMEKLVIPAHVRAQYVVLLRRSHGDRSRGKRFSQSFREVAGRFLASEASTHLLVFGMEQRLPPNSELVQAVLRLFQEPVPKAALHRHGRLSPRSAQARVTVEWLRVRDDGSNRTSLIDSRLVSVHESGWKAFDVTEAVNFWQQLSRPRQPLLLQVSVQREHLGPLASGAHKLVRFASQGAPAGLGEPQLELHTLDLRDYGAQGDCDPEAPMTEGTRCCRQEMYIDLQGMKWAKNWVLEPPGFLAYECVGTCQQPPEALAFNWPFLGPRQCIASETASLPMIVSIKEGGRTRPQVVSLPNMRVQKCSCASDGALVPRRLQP

[4] = target: Calmodulin-1 (Homo sapiens) (UniProt P0DP23); test: CALM1 binders on microarrays, EGTA buffer, profiling panel, biochemical, small-molecule microarray, Cy5-labelled CALM1 (AID 1111); settings: Cy5-CALM1 binding fluorescence, higher = more signal;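 also: labelled calmodulin applied in Tris saline Tween buffer holding calcium plus EGTA and DTT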
[5] = target: Calmodulin-1 (Homo sapiens) (UniProt P0DP23); test: calcium-bound CALM1 binders on microarrays, profiling panel, artefact control for SMM control-protein annotation, biochemical, small-molecule microarray, Cy5-labelled CALM1, plus calcium (AID 1112); settings: Cy5-CALM1 binding fluorescence, higher = more signal;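 also: score merges spot fluorescence with signal to noise from triplicate slides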
[6] = small-molecule microarray binders of probe aWnt5a, primary screen, biochemical, biotinylated probe, 635/667 nm fluorescence (AID 1113); settings: higher = more signal;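 also: score merges 667 nm fluorescence intensity with signal-to-noise per printed feature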
[7] = small-molecule microarray binders of probe aShh, primary screen, biochemical, biotinylated probe, 635/667 nm fluorescence (AID 1114); settings: higher = more signal;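 also: probe is biotin-labelled aShh protein from a stem cell growth factor screen; measures binding of labelled protein to compounds printed on the slide; score merges feature fluorescence at 667 nm with signal-to-noise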
[8] = small-molecule microarray binders of probe aNog, primary screen, biochemical, biotinylated probe, 635/667 nm fluorescence (AID 1115); settings: higher = more signal;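 also: probe is biotinylated aNog protein used at 0.15 µg/mL for 1 h at 4 C; z-score combines 667 nm fluorescence of each spot with its signal to noise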
[9] = target: Torsin-1A-interacting protein 1 (Homo sapiens) (UniProt Q5JTV8); test: LAP1 binders from COS7 cell lysate, primary screen, small-molecule microarray, 635/667 nm fluorescence (AID 1116); settings: COS7-hLAP1 lysate binding, 635 nm fluorescence, higher = more signal
Torsin-1A-interacting protein 1 (Homo sapiens), sequence (Q5JTV8 whole entry, looked up): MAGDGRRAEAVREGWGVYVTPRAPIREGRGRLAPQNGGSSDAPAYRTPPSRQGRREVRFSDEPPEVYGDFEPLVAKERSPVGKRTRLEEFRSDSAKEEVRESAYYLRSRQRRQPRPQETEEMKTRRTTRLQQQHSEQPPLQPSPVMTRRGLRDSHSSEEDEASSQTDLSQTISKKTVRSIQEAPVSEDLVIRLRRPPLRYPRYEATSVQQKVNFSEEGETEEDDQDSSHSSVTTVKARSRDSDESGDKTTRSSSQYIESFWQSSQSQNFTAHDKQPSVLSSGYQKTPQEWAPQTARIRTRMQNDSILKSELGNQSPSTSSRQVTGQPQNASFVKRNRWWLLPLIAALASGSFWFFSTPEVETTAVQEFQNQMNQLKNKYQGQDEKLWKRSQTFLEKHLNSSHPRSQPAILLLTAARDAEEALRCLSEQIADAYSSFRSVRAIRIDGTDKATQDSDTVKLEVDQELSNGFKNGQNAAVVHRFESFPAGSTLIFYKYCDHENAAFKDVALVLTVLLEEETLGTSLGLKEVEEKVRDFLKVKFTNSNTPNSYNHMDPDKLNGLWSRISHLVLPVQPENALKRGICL

[10] = target: Alpha-bungarotoxin (Bungarus multicinctus) (UniProt P60615); test: alpha-bungarotoxin binders on microarray, profiling panel, artefact control for SMM control protein annotation, biochemical, small-molecule microarray, Alexa647 label, 635/667 nm fluorescence (AID 1117); settings: alpha-BTX-A647 binding fluorescence, higher = more signal
Alpha-bungarotoxin (Bungarus multicinctus), sequence (P60615 whole entry, looked up): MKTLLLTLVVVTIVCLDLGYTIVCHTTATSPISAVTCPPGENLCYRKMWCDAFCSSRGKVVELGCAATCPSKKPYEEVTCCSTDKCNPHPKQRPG

[11] = target: Albumin (Bos taurus) (UniProt P02769); test: bovine serum albumin binders on microarray, profiling panel, artefact control for SMM control protein annotation, biochemical, small-molecule microarray, Alexa647 label, 635/667 nm fluorescence (AID 1118); settings: BSA-A647 binding, fluorescence 635 nm, higher = more signal;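 also: score merges 667 nm emission intensity and signal-to-noise per printed compound spot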
Albumin (Bos taurus), sequence (P02769 whole entry, looked up): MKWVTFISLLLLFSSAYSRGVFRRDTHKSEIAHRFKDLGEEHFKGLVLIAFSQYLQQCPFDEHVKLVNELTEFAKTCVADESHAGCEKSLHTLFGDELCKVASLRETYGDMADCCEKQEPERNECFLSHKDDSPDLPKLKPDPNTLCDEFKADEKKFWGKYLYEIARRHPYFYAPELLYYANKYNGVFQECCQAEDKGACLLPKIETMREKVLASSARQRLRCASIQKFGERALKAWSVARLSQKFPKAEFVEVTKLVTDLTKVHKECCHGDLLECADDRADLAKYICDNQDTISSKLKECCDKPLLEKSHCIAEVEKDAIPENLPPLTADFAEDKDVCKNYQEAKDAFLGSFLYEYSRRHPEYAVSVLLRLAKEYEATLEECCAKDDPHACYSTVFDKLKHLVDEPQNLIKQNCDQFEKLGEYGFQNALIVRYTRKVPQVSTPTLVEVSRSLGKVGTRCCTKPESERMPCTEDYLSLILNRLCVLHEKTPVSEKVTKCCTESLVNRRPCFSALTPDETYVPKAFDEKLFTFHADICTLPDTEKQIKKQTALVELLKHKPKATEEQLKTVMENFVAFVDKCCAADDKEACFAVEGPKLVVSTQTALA

[12] = small-molecule microarray binders of probe aXIP, primary screen, biochemical, NeuroSMM set, 635/667 nm fluorescence (AID 1119); settings: higher = more signal, called active from +8 up or from −8 down;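 also: probe is the protein aXip251-270 applied at 1 µg/mL to compound-printed slides; binding of probe to printed compounds measured as 667 nm fluorescence plus signal to noise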
[13] = small-molecule binders of probe aNOTCH3, primary screen, biochemical, small-molecule microarray, 635/667 nm fluorescence (AID 1120); settings: higher = more signal;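 also: probe is a biotin-tagged antibody raised against NOTCH3 rather than NOTCH3 protein; score merges spot fluorescence near 667 nm with spot signal to noise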
[14] = small-molecule binders of probe aNOTCH2, primary screen, biochemical, small-molecule microarray, 635/667 nm fluorescence (AID 1121); settings: higher = more signal;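 also: score merges feature fluorescence read at 667 nm with its signal to noise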
[15] = target: Carbonic anhydrase 2 (Homo sapiens) (UniProt P00918); test: CAII small-molecule binders, profiling panel, biochemical, small-molecule microarray, Alexa647-labelled CAII (AID 1122); settings: CAII-A647 binding fluorescence, higher = more signal
[16] = COS7 lysate on small-molecule microarray, probe aHis, 635 nm (AID 1123); settings: COS7 cell lysate, fluorescence, higher = more signal;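 also: z-score combines 667nm fluorescence intensity with signal-to-noise per printed compound spot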
[17] = compound binding in COS7 lysate, probe aLAP1, primary screen, cell lysate, small-molecule microarray (AID 1124); settings: probe aLAP1, fluorescence, higher = more signal;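 also: lysate comes from COS7 cells expressing LAP1 and is applied at 0.3 µg/mL; score merges spot fluorescence near 667 nm with signal-to-noise over triplicate slides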
[18] = system: Sam68 (KHDRBS1); test: Sam68 small-molecule binders, primary screen, biochemical, small-molecule microarray, 635 nm fluorescence (AID 1125); settings: small-molecule microarray binding, higher = more signal;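 also: score merges 667 nm channel intensity with signal to noise over triplicate slides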
[19] = system: Chordin-like protein 2 (CHRDL2); test: CHRDL2 small-molecule binders, primary screen, biochemical, small-molecule microarray, 635 nm fluorescence (AID 1126); settings: small-molecule microarray binding, fluorescence 635 nm; higher = more signal;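 also: printed compound slides probed with Chrdl2 protein at 4 µg/mL for 1 h at 4 C; score merges 667 nm emission intensity with signal to noise over three replicate slides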
[20] = target: Concanavalin-A (Canavalia ensiformis) (UniProt P02866); test: ConA small-molecule binders, primary screen, artefact control for SMM control protein annotation, biochemical, small-molecule microarray, Alexa647 label, 635 nm (AID 1127); settings: ConA-A647 binding fluorescence, higher = more signal;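 also: z combines 667 nm emission intensity with signal-to-noise across three replicate slides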
Concanavalin-A (Canavalia ensiformis), sequence (P02866 whole entry, looked up): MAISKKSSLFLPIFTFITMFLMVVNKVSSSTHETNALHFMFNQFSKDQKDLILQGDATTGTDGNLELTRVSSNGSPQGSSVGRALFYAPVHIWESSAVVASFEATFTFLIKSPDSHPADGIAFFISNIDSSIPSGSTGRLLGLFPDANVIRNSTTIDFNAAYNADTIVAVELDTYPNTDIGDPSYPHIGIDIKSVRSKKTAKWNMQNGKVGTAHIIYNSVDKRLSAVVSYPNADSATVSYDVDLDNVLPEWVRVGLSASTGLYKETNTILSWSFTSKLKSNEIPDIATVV

N#Cc1ccc(C(O)C2C=CC3C(=O)N(c4ccccc4)C(=O)C3N2Nc2ccc([N+](=O)[O-])cc2)cc1 (stereo not given)
composite z-score [1]: 0.632
z-score [2]: -1.2
composite z-score [3]: 0.0058
composite z-score [4]: 2.16
composite z-score [5]: 1.14
composite z-score [6]: 0.222
composite z-score [7]: 0.0434
composite z-score [8]: 0.595
composite z-score [9]: 1.69
composite z-score [10]: 1.96
composite z-score [11]: 0.895
composite Z-score [12]: 0.453 (inactive)
composite z-score [13]: 0.0749
composite z-score [14]: 0.0912
composite z-score [15]: 0.748
composite z-score [16]: 2.45
composite z-score [17]: 1.05
composite z-score [18]: 1.28
composite z-score [19]: -0.558
composite z-score [20]: 1.23

[N-]=[N+]=Nc1ccccc1[C@@H]1OC(c2ccc(OCCCO)cc2)=N[C@]1(Cc1ccccc1)C(N)=O
composite z-score [1]: 1.06
z-score [2]: -0.837
composite z-score [3]: -0.391
composite z-score [4]: 1.04
composite z-score [5]: 0.719
composite z-score [6]: -0.166
composite z-score [7]: 0.173
composite z-score [8]: -0.0956
composite z-score [9]: 0.0305
composite z-score [10]: 0.209
composite z-score [11]: 0.503
composite Z-score [12]: -0.0189 (inactive)
composite z-score [13]: 0.0694
composite z-score [14]: -0.0149
composite z-score [15]: 0.724
composite z-score [16]: 1.07
composite z-score [17]: -0.247
composite z-score [18]: 0.495
composite z-score [19]: -0.178
composite z-score [20]: 0.0171

CC(C)CNC(=O)[C@@H]1c2ccccc2C(=O)N(C(C)C)[C@H]1c1ccc(CO)cc1
composite z-score [1]: -0.043
z-score [2]: -0.972
composite z-score [3]: -0.269
composite z-score [4]: -0.451
composite z-score [5]: 0.0584
composite z-score [6]: -0.24
composite z-score [7]: -0.2
composite z-score [8]: 0.49
composite z-score [9]: 1.58
composite z-score [10]: -0.75
composite z-score [11]: 0.121
composite Z-score [12]: 0.337 (inactive)
composite z-score [13]: -0.153
composite z-score [14]: -0.0454
composite z-score [15]: 0.757
composite z-score [16]: 0.435
composite z-score [17]: 1.25
composite z-score [18]: -0.463
composite z-score [19]: 0.0021
composite z-score [20]: -1.56

COCCOC(=O)N1C(=O)[C@@]2(c3cc(C#Cc4ccc(OC)cc4)ccc31)[C@H](c1ccc(OCCO)cc1)N1[C@H](c3ccccc3)[C@H](c3ccccc3)OC(=O)[C@H]1[C@@H]2C(=O)N1CCCCCCC1
composite z-score [1]: 1.35
z-score [2]: -0.891
composite z-score [3]: 0.954
composite z-score [4]: 2.27
composite z-score [5]: 1.21
composite z-score [6]: 0.777
composite z-score [7]: 2.23
composite z-score [8]: 3.67
composite z-score [9]: 3.66
composite z-score [10]: 1.99
composite z-score [11]: 0.807
composite Z-score [12]: 1.44 (inactive)
composite z-score [13]: 1.29
composite z-score [14]: 0.177
composite z-score [15]: 0.4
composite z-score [16]: 2.92
composite z-score [17]: 1.23
composite z-score [18]: 1.25
composite z-score [19]: 1.31
composite z-score [20]: 0.927

COC(=O)[C@@]1(Cc2ccc(F)cc2)[C@H]2c3cc(C(=O)N(C)C)n(CCO)c3C[C@H]2CN1C(=O)c1ccccc1
composite z-score [1]: -0.0095
z-score [2]: -0.896
composite z-score [3]: -0.388
composite z-score [4]: 0.987
composite z-score [5]: 0.322
composite z-score [6]: -0.0271
composite z-score [7]: 0.494
composite z-score [8]: 1.33
composite z-score [9]: 1.47
composite z-score [10]: -0.148
composite z-score [11]: 1.13
composite Z-score [12]: -0.551 (inactive)
composite z-score [13]: -0.0448
composite z-score [14]: 0.0746
composite z-score [15]: 0.861
composite z-score [16]: 1.97
composite z-score [17]: 1.21
composite z-score [18]: -0.206
composite z-score [19]: -0.437
composite z-score [20]: -0.0249
